We go through four compounds from PubChem BioAssay (EPA / NIEHS).

Activity calls are given as the source filed them. The calls were made as follows: active = hit-call score of the fitted dose curve at least 0.9, where 1 is the maximum; inactive = score below 0.9.

Read-out in assay [1]: Transforming growth factor beta 1 (TGFb1), TGFB1 (gene 7040)
Kind of assay: BSK_KF3CT_TGFb1: BioMAP Diversity Plus: KF3CT Assay for Transforming growth factor beta 1 (TGFb1) Biomarker Activity (AID 2283072). As to conditions: primary human keratinocytes with fibroblasts; actives raise or lower the signal. Put shortly: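 Read-out: ELISA for TGF-b1 in keratinocyte/foreskin fibroblast human skin co-culture, 24 h after dosing; bidirectional curve fit vs DMSO baseline; gain or loss of signal scored.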

Read-out in assay [2]: C-C motif chemokine 2 (Homo sapiens) (UniProt P13500)
Kind of assay: BSK_KF3CT_MCP1: BioMAP Diversity Plus: KF3CT Assay for Monocyte Chemoattractant Protein 1 (MCP1/CCL2) Biomarker Activity (AID 2283073). As to conditions: primary human keratinocytes with fibroblasts; actives raise or lower the signal. Put shortly:
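Human keratinocyte plus foreskin fibroblast primary co-culture exposed to chemical for 24 h. MCP-1 levels measured by ELISA. Bidirectional curve fitting relative to DMSO negative control as baseline.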

Read-out in assay [3]: Matrix Metallopeptidase 9 (MMP9), MMP9 (gene 4318)
Kind of assay: BSK_KF3CT_MMP9: BioMAP Diversity Plus: KF3CT Assay for Matrix Metallopeptidase 9 (MMP9) Biomarker Activity (AID 2283074). Particulars: primary human keratinocytes with fibroblasts; actives raise or lower the signal. Put shortly: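 ELISA read-out of MMP-9 at 24 h post-dosing in a co-culture of human skin keratinocytes and foreskin fibroblasts. Gain or loss of signal was fitted in both directions against DMSO.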

Read-out in assay [4]: urokinase plasminogen activator (uPA), PLAU (gene 5328)
Kind of assay: BSK_KF3CT_uPA: BioMAP Diversity Plus: KF3CT Assay for urokinase plasminogen activator (uPA) Biomarker Activity (AID 2283075). As to conditions: primary human keratinocytes with fibroblasts; actives raise or lower the signal. Put shortly:
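Skin co-culture (keratinocytes + foreskin fibroblasts), human primary; 24 h post-dose; uPA by ELISA; gain/loss fit vs DMSO baseline.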

Read-out in assay [5]: CD40, CD40 (gene 958)
Kind of assay: BSK_LPS_CD40: BioMAP Diversity Plus: LPS Assay for CD40 Biomarker Activity (AID 2283076). As to conditions: primary human HUVEC with PBMC; actives raise or lower the signal. In a few lines: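 Primary human umbilical vein endothelial cells co-cultured with peripheral blood mononuclear cells, LPS-stimulated, were dosed with chemical and read 24 h later. CD40 levels were measured by ELISA and fitted bidirectionally against DMSO as negative control and baseline.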

Read-out in assay [6]: E-selectin (Homo sapiens) (UniProt P16581)
Kind of assay: BSK_LPS_Eselectin: BioMAP Diversity Plus: LPS Assay for Eselectin Biomarker Activity (AID 2283077). As to conditions: primary human HUVEC with PBMC; actives raise or lower the signal. Put shortly: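 Human umbilical vein endothelial cells co-cultured with peripheral blood mononuclear cells under LPS stimulation; E-selectin measured by ELISA 24 h after chemical dosing. Activity fitted bidirectionally against DMSO as negative control and baseline.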

Read-out in assay [7]: Interleukin-8 (IL8), CXCL8 (gene 3576)
Kind of assay: BSK_LPS_IL8: BioMAP Diversity Plus: LPS Assay for Interleukin-8 (IL8) Biomarker Activity (AID 2283078). As to conditions: primary human HUVEC with PBMC; actives raise or lower the signal. Put shortly:
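Human umbilical vein endothelial cells co-cultured with PBMC were stimulated with LPS; IL-8 levels were measured by ELISA 24 h after chemical dosing. Activity was fitted bidirectionally against DMSO as negative control and baseline.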

Assay [8] in a line: BSK_LPS_SRB: Viability Assessment in the BioMAP Diversity Plus: LPS Assay (AID 2283079).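 Also: total protein by sulforhodamine B absorbance as a cytotoxicity measure; measured one day after compound addition.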 Particulars: primary human HUVEC with PBMC. Put shortly: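 Human umbilical vein endothelial cells co-cultured with PBMC (LPS system) were dosed for 24 h. Total protein was stained with 0.1% sulforhodamine B after 10% TCA fixation, read at 560 nm, and fitted bidirectionally against DMSO baseline.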

Read-out in assay [9]: Interleukin-1 alpha (IL1a), IL1A (gene 3552)
Kind of assay: BSK_LPS_IL1a: BioMAP Diversity Plus: LPS Assay for Interleukin-1 alpha (IL1a) Biomarker Activity (AID 2283080). As to conditions: primary human HUVEC with PBMC; actives raise or lower the signal. In a few lines:
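Human umbilical vein endothelial cells co-cultured with peripheral blood mononuclear cells were LPS-stimulated and exposed to test chemicals for 24 h. IL-1 alpha was quantified by ELISA, with bidirectional curve fitting against DMSO as the negative control and baseline.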

Read-out in assay [10]: Monocyte Chemoattractant Protein-1 (MCP1), CCL2 (gene 6347)
Kind of assay: BSK_LPS_MCP1: BioMAP Diversity Plus: LPS Assay for Monocyte Chemoattractant Protein-1 (MCP1) Biomarker Activity (AID 2283081). As to conditions: primary human HUVEC with PBMC; actives raise or lower the signal. In a few lines:
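HUVEC plus PBMC co-culture (human primary cells, LPS system) exposed to test chemical for 24 h; MCP-1 measured by ELISA. Bidirectional curve fitting against DMSO baseline; parallel SRB total-protein staining flags overt cytotoxicity.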

Assay [11] in a line: BSK_LPS_PGE2: BioMAP Diversity Plus: LPS Assay for Prostaglandin E2 (PGE2) Biomarker Activity (AID 2283082).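 As to AC50: secreted prostaglandin E2 measured by ELISA in LPS-stimulated co-culture.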 As to conditions: primary human HUVEC with PBMC; actives raise or lower the signal. Put shortly:
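ELISA read-out of PGE2 from human umbilical vein endothelial cells co-cultured with peripheral blood mononuclear cells under LPS, 24 h post-dose. Gain or loss of signal scored relative to DMSO baseline.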

Read-out in assay [12]: Macrophage colony-stimulating factor (MCSF), CSF1 (gene 1435)
Kind of assay: BSK_LPS_MCSF: BioMAP Diversity Plus: LPS Assay for Macrophage colony-stimulating factor (MCSF) Biomarker Activity (AID 2283083). Particulars: primary human HUVEC with PBMC; actives raise or lower the signal. In a few lines:
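Human umbilical vein endothelial cells co-cultured with peripheral blood mononuclear cells were exposed to compound for 24 h. M-CSF levels were measured by ELISA, and bidirectional curve fitting used DMSO as the negative control and baseline.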

Read-out in assay [13]: Tissue Factor, F3 (gene 2152)
Kind of assay: BSK_LPS_TissueFactor: BioMAP Diversity Plus: LPS Assay for Tissue Factor Biomarker Activity (AID 2283084). As to conditions: primary human HUVEC with PBMC; actives raise or lower the signal. Put shortly:
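Human umbilical vein endothelial cells co-cultured with peripheral blood mononuclear cells were dosed and stimulated with LPS. Cell-surface CD142 was quantified by ELISA at 24 h. Activity was fitted bidirectionally against DMSO baseline.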

Read-out in assay [14]: Tumor necrosis factor (Homo sapiens) (UniProt P01375)
Kind of assay: BSK_LPS_TNFa: BioMAP Diversity Plus: LPS Assay for Tumour Necrosis Factor alpha (TNFa) Biomarker Activity (AID 2283085).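 As to AC50: TNFa protein level quantified by ELISA in the co-culture.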 Particulars: primary human HUVEC with PBMC; actives raise or lower the signal. Put shortly:
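HUVEC/PBMC co-culture, LPS-stimulated; 24 h post-dose; TNFa by ELISA; gain or loss of signal fitted bidirectionally vs DMSO baseline.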

Read-out in assay [15]: Vascular cell adhesion molecule 1 (VCAM1), VCAM1 (gene 7412)
Kind of assay: BSK_LPS_VCAM1: BioMAP Diversity Plus: LPS Assay for Vascular cell adhesion molecule 1 (VCAM1) Biomarker Activity (AID 2283086). Particulars: primary human HUVEC with PBMC; actives raise or lower the signal. Put shortly:
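ELISA read-out of VCAM-1 at 24 h post-dosing in an LPS-driven HUVEC/PBMC primary human co-culture; gain or loss of signal fitted bidirectionally against DMSO baseline. Cytotoxicity tracked in parallel cultures by SRB total-protein staining.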

Read-out in a further assay: CD38, CD38 (gene 952)
Kind of assay: BSK_SAg_CD38: BioMAP Diversity Plus: SAg Assay for CD38 Biomarker Activity (AID 2283087). Particulars: primary human HUVEC with PBMC; actives raise or lower the signal. Put shortly: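 Measures CD38 on a human endothelial/PBMC co-culture driven by SEB and TSST-1, 24 h after compound exposure, using ELISA with fluorescence detection; DMSO defines baseline for bidirectional curve fitting.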

Read-out in assay [16]: CD40, CD40 (gene 958)
Kind of assay: BSK_SAg_CD40: BioMAP Diversity Plus: SAg Assay for CD40 Biomarker Activity (AID 2283088). As to conditions: primary human HUVEC with PBMC; actives raise or lower the signal. Put shortly: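 Human umbilical vein endothelial cells co-cultured with PBMC; CD40 levels measured by ELISA with fluorescence read-out 24 h after chemical dosing. Gain or loss of signal fitted bidirectionally against DMSO baseline.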

Read-out in the next assay: CD69, CD69 (gene 969)
Kind of assay: BSK_SAg_CD69: BioMAP Diversity Plus: SAg Assay for CD69 Biomarker Activity (AID 2283089).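 As to AC50: cell surface CD69 protein quantified by ELISA with fluorescence detection.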 As to conditions: primary human HUVEC with PBMC; actives raise or lower the signal. In a few lines:
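Values derive from bidirectional fitting relative to DMSO vehicle. Cells: umbilical vein endothelium plus peripheral blood mononuclear cells, treated 24 h before fluorescent ELISA for CD69.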

Read-out in assay [17]: Monocyte Chemoattractant Protein-1 (MCP1), CCL2 (gene 6347)
Kind of assay: BSK_SAg_MCP1: BioMAP Diversity Plus: SAg Assay for Monocyte Chemoattractant Protein-1 (MCP1) Biomarker Activity (AID 2283090). Particulars: primary human HUVEC with PBMC; actives raise or lower the signal. In a few lines: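 Values derive from bidirectional fitting of ELISA-measured MCP1 against DMSO controls. Readings were taken 24 h after dosing human vascular endothelial cells co-cultured with peripheral blood mononuclear cells under superantigen stimulation.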

Chain of E-selectin (Homo sapiens) (P16581 whole entry, looked up): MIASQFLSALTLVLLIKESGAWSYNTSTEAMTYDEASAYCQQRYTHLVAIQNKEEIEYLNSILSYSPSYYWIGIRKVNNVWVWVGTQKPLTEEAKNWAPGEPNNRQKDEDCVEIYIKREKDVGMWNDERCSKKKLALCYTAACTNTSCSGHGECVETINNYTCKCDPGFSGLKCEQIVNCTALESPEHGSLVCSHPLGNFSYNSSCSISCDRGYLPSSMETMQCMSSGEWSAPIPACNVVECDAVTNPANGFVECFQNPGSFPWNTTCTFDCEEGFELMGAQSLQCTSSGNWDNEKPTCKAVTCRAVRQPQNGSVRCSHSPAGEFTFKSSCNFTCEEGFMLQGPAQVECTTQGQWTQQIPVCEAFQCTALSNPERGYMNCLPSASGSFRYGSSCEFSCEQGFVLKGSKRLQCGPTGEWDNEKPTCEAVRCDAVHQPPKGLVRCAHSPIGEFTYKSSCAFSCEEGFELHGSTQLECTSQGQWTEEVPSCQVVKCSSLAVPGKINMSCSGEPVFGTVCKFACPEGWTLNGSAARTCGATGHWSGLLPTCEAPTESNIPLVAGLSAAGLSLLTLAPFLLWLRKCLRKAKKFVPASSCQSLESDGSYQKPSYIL
Chain of Tumor necrosis factor (Homo sapiens) (P01375 whole entry, looked up): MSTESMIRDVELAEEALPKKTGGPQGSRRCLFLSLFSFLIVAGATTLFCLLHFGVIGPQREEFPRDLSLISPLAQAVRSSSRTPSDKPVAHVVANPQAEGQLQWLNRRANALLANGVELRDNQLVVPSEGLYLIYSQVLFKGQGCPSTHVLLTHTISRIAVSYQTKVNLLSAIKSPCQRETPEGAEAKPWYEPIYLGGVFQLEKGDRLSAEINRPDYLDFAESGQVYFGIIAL

As for `N#CN`, the outcome in assay [1] was “inactive”; in [2], “inactive”; in [3], “inactive”; in assay [4], “inactive”; with CD40, CD40 (gene 958) [5] it was “inactive”; in [6], “inactive”. Further, the result in assay [7], in [8], in assay [9], in assay [10], in assay [11] and in assay [12] was inactive. In addition, the outcome in assay [13] is “inactive”; in [14], “inactive”; in assay [15] it was “inactive”; in the assay with CD38, CD38 (gene 952) it was “inactive”; with CD40, CD40 (gene 958) [16], “inactive”; with CD69, CD69 (gene 969), “inactive”. Also, the result in assay [17] was inactive.

Turning to `OCCOc1ccccc1`, the outcome in [1] is “inactive”; in assay [2], “inactive”; in assay [3], “inactive”; in assay [4], “inactive”; with CD40, CD40 (gene 958) [5] it was “inactive”; in assay [6], “inactive”. Also, the result in [7], in [8], in assay [9], in assay [10], in assay [11] and in assay [12] was inactive. Moreover, the outcome is “inactive” in [13]; “inactive” in assay [14]; “inactive” in assay [15]; “inactive” in the assay with CD38, CD38 (gene 952); “inactive” with CD40, CD40 (gene 958) [16]; “inactive” in the assay with CD69, CD69 (gene 969). Further, the result in [17] was inactive.

Broadly, the AC50 is the midpoint of the concentration-response curve, whichever way the signal moves. Consider `CCc1ccc(C(=O)NN(C(=O)c2cc(C)cc(C)c2)C(C)(C)C)cc1`, for which the outcome in assay [1] was “inactive”; in assay [2] it was “inactive”; in assay [3], “inactive”; in [4] it was “inactive”; with CD40, CD40 (gene 958) [5], “inactive”; in [6], “inactive”. For the same compound, the outcome in assay [7], in [8], in assay [9], in [10], in assay [12] and in [13] was inactive. In addition, the outcome was “inactive” in [15]; “inactive” with CD40, CD40 (gene 958) [16]; “inactive” in [17]. Further, the AC50 in assay [11] was 20 µM (active); in assay [14] it was 14.2 µM (active); with CD38, CD38 (gene 952), 30.6 µM (active); in the assay with CD69, CD69 (gene 969) it was 13.5 µM (active).

As to `CCC(C)Nc1c([N+](=O)[O-])cc(C(C)(C)C)cc1[N+](=O)[O-]` (stereo unspecified), the result in assay [1], in assay [2], in [3], in [4], in assay [7] and in assay [9] was inactive. The result in assay [10], in assay [11], in assay [13], in assay [14] and in assay [17] was inactive. Moreover, the AC50 in the assay with CD40, CD40 (gene 958) [5] was 31.9 µM (active); in [6], 14.6 µM (active); in [8], 20 µM (active); in assay [12], 11.1 µM (active); in assay [15] it was 22.8 µM (active); in the assay with CD38, CD38 (gene 952) it was 16.6 µM (active). The AC50 was 30.7 µM (active) in the assay with CD40, CD40 (gene 958) [16] and 15.6 µM (active) with CD69, CD69 (gene 969).
